# Records with an inconclusive call do not appear. Some compounds were tested as several samples or in several runs, with calls that do not always agree. Active and inactive are the calls of the source. Rule for the calls, unless noted: active = hit-call score of the fitted dose curve at least 0.9, where 1 is the maximum; inactive = score below 0.9.
# Columns and labels:
# [1] = read-out: succinate dehydrogenase complex iron sulfur subunit B (SDHB), SDHB (gene 6390); assay: LTEA_HepaRG_SDHB: Life Technologies and Expression Analysis (LTEA) Assay for succinate dehydrogenase complex iron sulfur subunit B (SDHB) using HepaRG (AID 2283528); details: mRNA level, 48 h; actives raise or lower the signal
# Method in brief: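 HepaRG, 48 h exposure, 8-pt half-log series from 100 uM in 0.5% DMSO, duplicates. Readout: SDHB mRNA by Fluidigm qRT-PCR vs housekeeping genes; bidirectional fit relative to DMSO.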
# [2] = read-out: Signal transducer and activator of transcription 3 (Homo sapiens) (UniProt P40763); assay: LTEA_HepaRG_STAT3: Life Technologies and Expression Analysis (LTEA) Assay for Signal transducer and activator of transcription (STAT3) using HepaRG (AID 2283529); details: mRNA level, 48 h; actives raise or lower the signal
# Method in brief: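 HepaRG, 48 h exposure, 8-pt half-log series (top 100 uM), 0.5% DMSO vehicle, duplicates. Readout: STAT3 transcript by Fluidigm qRT-PCR, housekeeping-normalized; bidirectional fit vs DMSO baseline.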
# [3] = read-out: solute carrier (SLCO1B1), SLCO1B1 (gene 10599); assay: LTEA_HepaRG_SLCO1B1: Life Technologies and Expression Analysis (LTEA) Assay for solute carrier (SLCO1B1) using HepaRG (AID 2283530); details: mRNA level, 48 h; actives raise or lower the signal
# Method in brief: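 Gain or loss of SLCO1B1 mRNA is fitted against the 0.5% DMSO vehicle in human HepaRG liver cells treated 48 h at up to 100 uM in half-log steps. Expression comes from qRT-PCR normalized to endogenous controls.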
# [4] = read-out: sulfotransferase 2A1 (SULT2A1), SULT2A1 (gene 6822); assay: LTEA_HepaRG_SULT2A1: Life Technologies and Expression Analysis (LTEA) Assay for sulfotransferase 2A1 (SULT2A1) using HepaRG (AID 2283531); details: mRNA level, 48 h; actives raise or lower the signal
# Method in brief: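 Cells were plated and cultured 48 h, switched to serum-free induction medium, then dosed in duplicate for 48 h (8 concentrations, max 100 uM). RNA was isolated and SULT2A1 expression measured by qRT-PCR; gain or loss of signal fitted relative to DMSO.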
# [5] = read-out: Transforming Growth Factor (TGFA), TGFA (gene 7039); assay: LTEA_HepaRG_TGFA: Life Technologies and Expression Analysis (LTEA) Assay for Transforming Growth Factor (TGFA) using HepaRG (AID 2283532); details: mRNA level, 48 h; actives raise or lower the signal
# Method in brief: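 qRT-PCR read-out of TGFA transcript, normalized to three housekeeping genes, fitted bidirectionally against 0.5% DMSO baseline. Human HepaRG cultures received chemicals for 48 h at eight half-log concentrations, top 100 uM.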
# [6] = read-out: Transforming Growth Factor (TGFB1), TGFB1 (gene 7040); assay: LTEA_HepaRG_TGFB1: Life Technologies and Expression Analysis (LTEA) Assay for Transforming Growth Factor (TGFB1) Transporter using HepaRG (AID 2283533); details: mRNA level, 48 h; actives raise or lower the signal
# Method in brief: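 Expression change of TGFB1 in human HepaRG cells is measured after a 48 h chemical exposure, up to 100 uM in 0.5% DMSO vehicle. Curves are fitted in both directions relative to the DMSO baseline.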
# [7] = read-out: TIMP1, TIMP1 (gene 7076); assay: LTEA_HepaRG_TIMP1: Life Technologies and Expression Analysis (LTEA) Assay for TIMP1 using HepaRG (AID 2283534); details: mRNA level, 48 h; actives raise or lower the signal
# Method in brief: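 We dosed human liver HepaRG cultures for 48 hours with up to 100 uM test chemical and measured TIMP1 expression by qRT-PCR. Activity in either direction is fitted relative to the 0.5% DMSO vehicle.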
# [8] = read-out: Tumor necrosis factor receptor 1 (TNFRSF1A), TNFRSF1A (gene 7132); assay: LTEA_HepaRG_TNFRSF1A: Life Technologies and Expression Analysis (LTEA) Assay for Tumor necrosis factor receptor 1 (TNFRSF1A) using HepaRG (AID 2283535); details: mRNA level, 48 h; actives raise or lower the signal
# Method in brief: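 Expression of TNFRSF1A in human HepaRG liver cells was measured by qRT-PCR 48 h after chemical dosing (maximum 100 uM). Bidirectional curve fitting used 0.5% DMSO as baseline.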
# [9] = read-out: Thyroid Hormone Responsive (THRSP), THRSP (gene 7069); assay: LTEA_HepaRG_THRSP: Life Technologies and Expression Analysis (LTEA) Assay for Thyroid Hormone Responsive (THRSP) using HepaRG (AID 2283536); details: mRNA level, 48 h; actives raise or lower the signal
# Method in brief: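 qRT-PCR read-out (Fluidigm TaqMan), housekeeping-normalized (ACTB/GAPDH/POLR2A). HepaRG, 48 h chemical exposure, 8-pt half-log series from 100 uM in 0.5% DMSO, duplicates. Bidirectional curve fit vs 0.5% DMSO baseline.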
# [10] = read-out: Cellular tumor antigen p53 (Homo sapiens) (UniProt P04637); assay: LTEA_HepaRG_TP53: Life Technologies and Expression Analysis (LTEA) Assay for Tumor Protein P53 (TP53) using HepaRG (AID 2283537); details: mRNA level, 48 h; actives raise or lower the signal
# Method in brief: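 HepaRG, 48 h exposure, top 100 uM, half-log 8-point, 0.5% DMSO vehicle, duplicates. Read: TP53 mRNA by TaqMan qRT-PCR, normalised to ACTB/GAPDH/POLR2A; bidirectional fit vs DMSO.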
# [11] = read-out: UDP glucuronosyltransferase (UGT1A1), UGT1A1 (gene 54658); assay: LTEA_HepaRG_UGT1A1: Life Technologies and Expression Analysis (LTEA) Assay for UDP glucuronosyltransferase (UGT1A1) using HepaRG (AID 2283538); details: mRNA level, 48 h; actives raise or lower the signal
# Method in brief: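 mRNA induction or loss of UGT1A1, by TaqMan qRT-PCR, in duplicate HepaRG wells after 48 h exposure to half-log dilutions topping at 100 uM; DMSO (0.5%) served as baseline.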
# [12] = read-out: UDP glucuronosyltransferase (UGT1A6), UGT1A6 (gene 54578); assay: LTEA_HepaRG_UGT1A6: Life Technologies and Expression Analysis (LTEA) Assay for UDP glucuronosyltransferase (UGT1A6) using HepaRG (AID 2283539); details: mRNA level, 48 h; actives raise or lower the signal
# Method in brief: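 Endpoint is UGT1A6 transcript induction or loss in a human liver cell line, quantified by TaqMan qRT-PCR 48 h after dosing. Concentrations ran from 100 uM downward in half-log steps in 0.5% DMSO; activity was fitted in both directions versus vehicle.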
# [13] = read-out: X-box binding protein 1 (XBP1), XBP1 (gene 7494); assay: LTEA_HepaRG_XBP1: Life Technologies and Expression Analysis (LTEA) Assay for X-box binding protein 1 (XBP1) using HepaRG (AID 2283540); details: mRNA level, 48 h; actives raise or lower the signal
# Method in brief: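 Human HepaRG monolayers receive test chemical for 48 h across an eight-point half-log series starting at 100 uM. XBP1 mRNA gain or loss is scored against DMSO by qRT-PCR.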
# [14] = LTEA_HepaRG_LDH_cytotoxicity: Cytotoxicity Assessment in the Life Technologies and Expression Analysis (LTEA) Assay (AID 2283563; active = hit-call score of the fitted dose curve at least 0.9, where 1 is the maximum)
# Method in brief: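 Human HepaRG hepatic cells are treated with test chemicals for 48 h at up to 100 uM in 0.5% DMSO. Cytotoxicity is scored from medium LDH against the vehicle control.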
# [15] = target: Cellular tumor antigen p53 (Homo sapiens) (UniProt P04637); assay: TOX21_p53_BLA_p2_ratio: Tox21 HCT-116 p53 Agonism Beta-lactamase Assay, Ratio, Phase 2 (AID 2283592; active = hit-call score of the fitted dose curve at least 0.9, where 1 is the maximum)
# Sequence of Cellular tumor antigen p53 (Homo sapiens) (P04637 whole entry, looked up): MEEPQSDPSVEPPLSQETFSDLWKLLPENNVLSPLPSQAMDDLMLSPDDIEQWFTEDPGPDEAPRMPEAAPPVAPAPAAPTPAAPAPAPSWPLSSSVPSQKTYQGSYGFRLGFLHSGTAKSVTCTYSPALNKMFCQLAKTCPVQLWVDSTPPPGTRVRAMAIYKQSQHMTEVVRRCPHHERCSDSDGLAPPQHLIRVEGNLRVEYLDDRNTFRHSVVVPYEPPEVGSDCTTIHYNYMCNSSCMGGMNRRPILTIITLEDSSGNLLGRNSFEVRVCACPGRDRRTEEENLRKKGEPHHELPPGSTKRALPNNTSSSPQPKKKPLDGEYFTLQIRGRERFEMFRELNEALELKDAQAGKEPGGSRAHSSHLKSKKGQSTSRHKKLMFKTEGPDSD
# Method in brief: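 Cleaved-to-uncleaved substrate ratio (460 vs 530 nm) measured in HCT116 cells with an inducible beta-lactamase reporter linked to p53 activity. Compounds incubated 16 h at 37C before 2 h room-temperature CCF4-AM loading.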
# [16] = target: Cellular tumor antigen p53 (Homo sapiens) (UniProt P04637); assay: TOX21_p53_BLA_p3_ratio: Tox21 HCT-116 p53 Agonism Beta-lactamase Assay, Ratio, Phase 3 (AID 2283596; active = hit-call score of the fitted dose curve at least 0.9, where 1 is the maximum)
# Method in brief: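 Cells were seeded at 4000/well, rested 5 h at 37C, then dosed with DMSO compound solutions (217-fold dilution) for 16 h. CCF4-AM substrate was loaded for 2 h at room temperature, and the 460/530 nm emission ratio was fitted for gain of signal versus DMSO.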
# [17] = ATG_XTT_Cytotoxicity: Cytotoxicity Assessment in the Attagene TRANS-FACTORIAL HepG2 Assay (AID 2283584; active = hit-call score of the fitted dose curve at least 0.9, where 1 is the maximum)
# Method in brief: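 Transfect HepG2 with GAL4-UAS reporter units, dose compound, incubate 24 h, then measure viable cell number by XTT. Fit concentration response against DMSO baseline.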
# [18] = TOX21_p53_BLA_p2_viability: Viability Assessment in the Tox21 HCT-116 p53 Agonism Beta-lactamase Assay, Phase 2 (AID 2283591; active = hit-call score of the fitted dose curve at least 0.9, where 1 is the maximum;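 note: compound exposure lasted 16 h at 37 °C; actives lower the ATP signal meaning cytotoxicity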)
# Method in brief: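 HCT116 p53-bla cells, 4000/well, dosed after 5 h plating (217-fold dilution of DMSO stocks) and incubated 16 h at 37C. Viability taken as cellular ATP by CellTiter-Glo luminescence after 30 min RT; signal loss marks cytotoxicity.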
# [19] = TOX21_p53_BLA_p3_viability: Viability Assessment in the Tox21 HCT-116 p53 Agonism Beta-lactamase Assay, Phase 3 (AID 2283593; active = hit-call score of the fitted dose curve at least 0.9, where 1 is the maximum;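 note: cells exposed to compound for 16 h before reading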)
# Method in brief: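 HCT116 cells, 4000/well, dosed 5 h after plating by pin transfer (217-fold dilution from DMSO stock) and incubated 16 h at 37C, 5% CO2. Viability read as ATP luminescence with CellTiter-Glo after 30 min at room temperature.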
# [20] = TOX21_p53_BLA_p4_viability: Viability Assessment in the Tox21 HCT-116 p53 Agonism Beta-lactamase Assay, Phase 4 (AID 2283597; active = hit-call score of the fitted dose curve at least 0.9, where 1 is the maximum;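 note: hits lower the luminescence signal meaning cytotoxicity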)
# Method in brief: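 Viability is taken as cellular ATP: after 16 h compound exposure of HCT116 cells and a 2 h room-temperature CCF4-AM substrate step, CellTiter-Glo reagent is added and luminescence is measured 30 min later.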
# Sequence of Signal transducer and activator of transcription 3 (Homo sapiens) (P40763 whole entry, looked up): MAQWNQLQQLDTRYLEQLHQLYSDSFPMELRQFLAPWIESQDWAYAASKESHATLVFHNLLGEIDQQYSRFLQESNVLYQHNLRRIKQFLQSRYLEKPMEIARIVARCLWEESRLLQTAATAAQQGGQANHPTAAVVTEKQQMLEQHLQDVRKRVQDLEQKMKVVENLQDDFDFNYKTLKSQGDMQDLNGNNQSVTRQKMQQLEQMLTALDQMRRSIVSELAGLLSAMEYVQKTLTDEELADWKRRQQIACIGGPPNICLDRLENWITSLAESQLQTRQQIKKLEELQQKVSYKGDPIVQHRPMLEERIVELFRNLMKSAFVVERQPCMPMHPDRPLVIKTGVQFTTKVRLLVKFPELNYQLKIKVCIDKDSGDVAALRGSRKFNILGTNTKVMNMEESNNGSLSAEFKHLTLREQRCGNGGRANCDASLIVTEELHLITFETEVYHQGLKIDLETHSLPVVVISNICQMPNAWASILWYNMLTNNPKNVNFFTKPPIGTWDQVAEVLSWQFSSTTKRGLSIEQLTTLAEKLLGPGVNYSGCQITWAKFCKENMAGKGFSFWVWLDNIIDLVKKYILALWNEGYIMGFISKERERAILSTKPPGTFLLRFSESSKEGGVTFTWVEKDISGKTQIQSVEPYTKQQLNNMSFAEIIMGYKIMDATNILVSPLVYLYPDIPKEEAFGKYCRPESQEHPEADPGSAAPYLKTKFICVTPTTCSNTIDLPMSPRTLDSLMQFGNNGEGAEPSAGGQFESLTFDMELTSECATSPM
compound,measurement,setting,value
NCCO,outcome,[1],inactive
same,outcome,[2],inactive
same,outcome,[3],inactive
same,outcome,[4],inactive
same,outcome,[5],inactive
same,outcome,[6],inactive
same,outcome,[7],inactive
same,outcome,[8],inactive
same,outcome,[9],inactive
same,outcome,[10],inactive
same,outcome,[11],inactive
same,outcome,[12],inactive
same,outcome,[13],inactive
same,outcome,[14],inactive
same,outcome,[15],inactive
same,outcome,[16],inactive
Cc1ccc(C(C)C)c(O)c1,outcome,[1],inactive
same,outcome,[2],inactive
same,outcome,[3],inactive
same,outcome,[4],inactive
same,outcome,[5],inactive
same,outcome,[6],inactive
same,outcome,[7],inactive
same,outcome,[8],inactive
same,outcome,[9],inactive
same,outcome,[10],inactive
same,outcome,[11],inactive
same,outcome,[12],inactive
same,outcome,[14],inactive
same,outcome,[17],inactive
same,AC50,[18],66 µM (active)
same,outcome,[15],inactive
same,outcome,[19],inactive
same,outcome,[16],inactive
same,AC50,[20],60.5 µM (active)
same,outcome,[20],inactive
CC(CO)OC(C)CO (stereo not drawn) (tested in a mixture with another compound),outcome,[1],inactive
same,outcome,[2],inactive
same,outcome,[3],inactive
same,outcome,[4],inactive
same,outcome,[5],inactive
same,outcome,[6],inactive
same,outcome,[7],inactive
same,outcome,[8],inactive
same,outcome,[9],inactive
same,outcome,[10],inactive
same,outcome,[11],inactive
same,outcome,[12],inactive
same,outcome,[13],inactive
same,outcome,[14],inactive
same,outcome,[17],inactive
CCCCCCCCCCCCCCCC,outcome,[1],inactive
same,outcome,[2],inactive
same,outcome,[3],inactive
same,outcome,[4],inactive
same,outcome,[5],inactive
same,outcome,[6],inactive
same,outcome,[7],inactive
same,outcome,[8],inactive
same,outcome,[9],inactive
same,outcome,[10],inactive
same,outcome,[11],inactive
same,outcome,[12],inactive
same,outcome,[13],inactive
same,outcome,[14],inactive
same,outcome,[18],inactive
same,outcome,[15],inactive
same,outcome,[19],inactive
same,outcome,[16],inactive
Cc1ccc2ncccc2c1,outcome,[1],inactive
same,outcome,[2],inactive
same,outcome,[3],inactive
same,outcome,[4],inactive
same,outcome,[5],inactive
same,outcome,[6],inactive
same,outcome,[7],inactive
same,outcome,[8],inactive
same,outcome,[9],inactive
same,outcome,[10],inactive
same,outcome,[11],inactive
same,outcome,[12],inactive
same,outcome,[13],inactive
same,outcome,[14],inactive
same,outcome,[17],inactive
same,outcome,[15],inactive
same,outcome,[16],inactive
same,outcome,[20],inactive
CCCc1cc(=O)[nH]c(=S)[nH]1,outcome,[1],inactive
same,outcome,[2],inactive
same,outcome,[3],inactive
same,outcome,[4],inactive
same,outcome,[5],inactive
same,outcome,[6],inactive
same,outcome,[7],inactive
same,outcome,[8],inactive
same,outcome,[9],inactive
same,outcome,[10],inactive
same,outcome,[11],inactive
same,outcome,[12],inactive
same,outcome,[13],inactive
same,outcome,[14],inactive
same,outcome,[18],inactive
same,outcome,[15],inactive
same,outcome,[19],inactive
same,outcome,[16],inactive
same,outcome,[20],inactive
C=CCOC(=O)c1ccccc1C(=O)OCC=C,outcome,[1],inactive
same,outcome,[2],inactive
same,outcome,[3],inactive
same,outcome,[4],inactive
same,outcome,[5],inactive
same,outcome,[6],inactive
same,outcome,[7],inactive
same,outcome,[8],inactive
same,outcome,[9],inactive
same,outcome,[10],inactive
same,outcome,[11],inactive
same,outcome,[13],inactive
same,outcome,[14],inactive
same,outcome,[17],inactive
same,outcome,[18],inactive
same,outcome,[15],inactive
same,outcome,[16],inactive
